The values that follow come from ChEMBL document CHEMBL1961873, “Compounds: GSK PKIS; Assays: Nanosyn kinase panel” (2012).

Each structure is given as a SMILES string.

The target of assay [1] is Leukocyte tyrosine kinase receptor (Homo sapiens) (UniProt P29376). To be noted: at 1 µM.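 Note: each value is the mean inhibition of LTK.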
The target of assay [2] is Tyrosine-protein kinase Lyn (Homo sapiens) (UniProt P07948). To be noted: at 0.1 µM.
For assay [3] the target is unchanged. To be noted: at 1 µM.
For assay [4] the target is unchanged. To be noted: at 0.1 µM. This is another data set of the same source.
Assay [5] has the same target. To be noted: at 1 µM. This is another data set of the same source.
The target in assay [6] is T1, Tyrosine-protein kinase Mer (Homo sapiens) (UniProt Q12866).
T1 sequence (whole entry): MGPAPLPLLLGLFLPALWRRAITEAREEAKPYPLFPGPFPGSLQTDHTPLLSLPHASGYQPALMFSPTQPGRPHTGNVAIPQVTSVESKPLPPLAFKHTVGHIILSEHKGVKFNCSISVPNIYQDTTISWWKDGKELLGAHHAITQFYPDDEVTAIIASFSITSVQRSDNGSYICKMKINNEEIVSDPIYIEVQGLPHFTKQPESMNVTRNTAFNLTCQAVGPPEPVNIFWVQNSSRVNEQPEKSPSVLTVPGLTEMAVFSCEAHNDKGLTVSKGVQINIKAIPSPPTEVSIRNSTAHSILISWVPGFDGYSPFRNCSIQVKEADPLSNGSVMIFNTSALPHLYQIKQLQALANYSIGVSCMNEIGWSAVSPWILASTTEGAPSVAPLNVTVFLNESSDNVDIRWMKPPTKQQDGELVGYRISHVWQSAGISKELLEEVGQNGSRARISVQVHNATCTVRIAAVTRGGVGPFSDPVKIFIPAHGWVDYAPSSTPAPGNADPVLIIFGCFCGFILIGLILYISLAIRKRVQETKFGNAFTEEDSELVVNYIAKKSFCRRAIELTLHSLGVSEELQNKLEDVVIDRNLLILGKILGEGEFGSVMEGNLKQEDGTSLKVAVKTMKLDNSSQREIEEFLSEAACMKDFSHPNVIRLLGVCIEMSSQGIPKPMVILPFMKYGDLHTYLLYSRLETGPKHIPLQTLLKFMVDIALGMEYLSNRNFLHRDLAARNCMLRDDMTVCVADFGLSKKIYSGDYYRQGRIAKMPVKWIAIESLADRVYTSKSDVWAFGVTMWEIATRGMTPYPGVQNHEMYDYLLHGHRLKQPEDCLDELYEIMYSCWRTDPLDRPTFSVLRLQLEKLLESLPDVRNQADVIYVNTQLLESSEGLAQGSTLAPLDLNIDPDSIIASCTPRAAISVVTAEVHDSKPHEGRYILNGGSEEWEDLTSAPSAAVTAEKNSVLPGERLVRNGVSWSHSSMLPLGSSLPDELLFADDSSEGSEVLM
To be noted: at 0.1 µM.

The target in assay [7] is T1, Tyrosine-protein kinase Mer (Homo sapiens). To be noted: at 1 µM.
In assay [8] the target is Hepatocyte growth factor receptor (Homo sapiens) (UniProt P08581). To be noted: at 0.1 µM.
Hepatocyte growth factor receptor (Homo sapiens), sequence (P08581 whole entry): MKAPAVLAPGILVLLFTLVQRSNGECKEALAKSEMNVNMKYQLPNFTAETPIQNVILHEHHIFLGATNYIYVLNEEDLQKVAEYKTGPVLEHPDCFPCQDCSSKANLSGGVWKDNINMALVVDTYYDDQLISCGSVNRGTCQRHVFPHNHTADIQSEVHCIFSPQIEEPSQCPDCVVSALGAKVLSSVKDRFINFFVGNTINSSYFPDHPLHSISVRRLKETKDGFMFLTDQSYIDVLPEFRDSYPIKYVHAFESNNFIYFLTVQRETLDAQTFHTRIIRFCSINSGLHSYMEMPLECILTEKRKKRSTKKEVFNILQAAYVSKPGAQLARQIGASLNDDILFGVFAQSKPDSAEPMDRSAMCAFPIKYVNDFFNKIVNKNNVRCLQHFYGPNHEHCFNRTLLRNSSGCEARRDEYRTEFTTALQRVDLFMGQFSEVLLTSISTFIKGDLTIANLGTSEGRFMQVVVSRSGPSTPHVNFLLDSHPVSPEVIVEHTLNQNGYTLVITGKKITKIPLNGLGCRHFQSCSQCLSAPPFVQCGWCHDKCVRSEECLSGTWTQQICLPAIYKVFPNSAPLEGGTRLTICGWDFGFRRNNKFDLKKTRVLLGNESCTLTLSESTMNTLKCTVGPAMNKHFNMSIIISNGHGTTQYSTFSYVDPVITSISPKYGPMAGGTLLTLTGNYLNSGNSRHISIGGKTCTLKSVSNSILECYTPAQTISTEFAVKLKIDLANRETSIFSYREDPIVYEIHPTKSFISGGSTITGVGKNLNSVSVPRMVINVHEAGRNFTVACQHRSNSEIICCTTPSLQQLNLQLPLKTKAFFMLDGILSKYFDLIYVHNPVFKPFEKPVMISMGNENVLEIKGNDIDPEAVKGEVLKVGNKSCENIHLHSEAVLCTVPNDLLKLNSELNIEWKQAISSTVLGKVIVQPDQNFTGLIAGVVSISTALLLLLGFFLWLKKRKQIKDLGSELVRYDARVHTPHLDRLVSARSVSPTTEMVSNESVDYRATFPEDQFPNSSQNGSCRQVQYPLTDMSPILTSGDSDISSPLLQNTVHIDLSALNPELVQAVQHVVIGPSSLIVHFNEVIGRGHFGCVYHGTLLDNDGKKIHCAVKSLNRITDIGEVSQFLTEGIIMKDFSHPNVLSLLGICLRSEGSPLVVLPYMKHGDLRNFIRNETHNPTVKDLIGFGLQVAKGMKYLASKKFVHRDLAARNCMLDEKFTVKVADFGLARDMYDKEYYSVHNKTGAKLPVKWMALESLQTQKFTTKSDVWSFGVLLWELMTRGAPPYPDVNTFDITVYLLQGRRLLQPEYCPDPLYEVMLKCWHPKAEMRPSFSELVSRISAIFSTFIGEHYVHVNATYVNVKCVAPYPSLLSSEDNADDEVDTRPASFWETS
Assay [9] shares this target. To be noted: at 1 µM.
Assay [10] deals with T2, Muscle, skeletal receptor tyrosine-protein kinase (Homo sapiens) (UniProt O15146).
T2 sequence (whole entry): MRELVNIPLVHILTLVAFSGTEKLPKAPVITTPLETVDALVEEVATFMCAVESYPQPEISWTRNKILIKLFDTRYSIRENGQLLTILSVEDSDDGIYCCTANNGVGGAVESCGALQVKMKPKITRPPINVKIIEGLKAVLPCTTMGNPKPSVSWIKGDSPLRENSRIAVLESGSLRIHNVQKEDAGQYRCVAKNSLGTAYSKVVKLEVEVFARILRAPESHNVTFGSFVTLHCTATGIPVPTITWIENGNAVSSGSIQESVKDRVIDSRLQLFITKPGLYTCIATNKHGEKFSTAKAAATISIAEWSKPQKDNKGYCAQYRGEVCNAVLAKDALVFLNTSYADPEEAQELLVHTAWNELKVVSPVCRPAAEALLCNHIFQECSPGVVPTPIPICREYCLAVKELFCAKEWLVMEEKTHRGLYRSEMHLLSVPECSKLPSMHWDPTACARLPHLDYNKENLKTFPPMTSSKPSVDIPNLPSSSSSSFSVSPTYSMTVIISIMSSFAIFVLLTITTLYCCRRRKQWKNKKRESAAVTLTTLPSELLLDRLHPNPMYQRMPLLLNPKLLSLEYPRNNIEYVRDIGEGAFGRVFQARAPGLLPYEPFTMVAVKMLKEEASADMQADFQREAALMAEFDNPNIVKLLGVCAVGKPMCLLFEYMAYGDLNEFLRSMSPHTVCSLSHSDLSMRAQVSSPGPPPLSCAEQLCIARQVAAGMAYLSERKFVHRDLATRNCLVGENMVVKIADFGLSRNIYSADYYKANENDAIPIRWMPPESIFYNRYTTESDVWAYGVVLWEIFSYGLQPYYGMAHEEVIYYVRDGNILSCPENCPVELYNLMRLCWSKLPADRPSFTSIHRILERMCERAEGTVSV
To be noted: at 0.1 µM.

The target in assay [11] is T2, Muscle, skeletal receptor tyrosine-protein kinase (Homo sapiens). To be noted: at 1 µM.
The target in assay [12] is Platelet-derived growth factor receptor alpha (Homo sapiens) (UniProt P16234). To be noted: at 0.1 µM.
Platelet-derived growth factor receptor alpha (Homo sapiens), sequence (P16234 whole entry): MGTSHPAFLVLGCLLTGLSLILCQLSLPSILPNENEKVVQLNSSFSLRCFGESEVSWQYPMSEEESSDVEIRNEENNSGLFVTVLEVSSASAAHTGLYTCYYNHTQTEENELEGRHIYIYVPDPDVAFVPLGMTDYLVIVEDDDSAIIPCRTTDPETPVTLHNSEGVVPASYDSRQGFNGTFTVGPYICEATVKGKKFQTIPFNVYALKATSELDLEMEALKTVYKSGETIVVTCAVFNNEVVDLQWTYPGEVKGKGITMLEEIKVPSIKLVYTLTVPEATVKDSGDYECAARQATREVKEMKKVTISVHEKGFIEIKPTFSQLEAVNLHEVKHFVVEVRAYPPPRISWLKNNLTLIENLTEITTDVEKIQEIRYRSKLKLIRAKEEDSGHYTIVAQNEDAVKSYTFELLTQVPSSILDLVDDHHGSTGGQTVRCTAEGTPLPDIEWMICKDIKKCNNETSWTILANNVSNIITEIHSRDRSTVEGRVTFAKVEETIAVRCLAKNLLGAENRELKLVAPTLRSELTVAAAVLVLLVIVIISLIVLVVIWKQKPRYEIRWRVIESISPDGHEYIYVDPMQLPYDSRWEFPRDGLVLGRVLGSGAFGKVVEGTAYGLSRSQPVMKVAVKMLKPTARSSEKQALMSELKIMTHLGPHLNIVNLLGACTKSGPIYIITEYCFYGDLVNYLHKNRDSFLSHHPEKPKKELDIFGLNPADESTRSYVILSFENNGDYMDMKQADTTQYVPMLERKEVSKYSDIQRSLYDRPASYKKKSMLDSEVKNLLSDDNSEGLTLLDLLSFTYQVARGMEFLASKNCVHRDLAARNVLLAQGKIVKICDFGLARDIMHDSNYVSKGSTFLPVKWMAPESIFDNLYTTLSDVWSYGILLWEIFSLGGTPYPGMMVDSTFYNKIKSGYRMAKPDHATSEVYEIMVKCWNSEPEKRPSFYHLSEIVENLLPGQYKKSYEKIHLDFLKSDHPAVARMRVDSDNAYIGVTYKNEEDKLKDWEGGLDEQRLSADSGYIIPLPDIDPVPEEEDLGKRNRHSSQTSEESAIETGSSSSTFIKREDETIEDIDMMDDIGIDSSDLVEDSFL
The target is the same in assay [13]. To be noted: at 1 µM.
For assay [14], the system named is Platelet-derived growth factor receptor alpha (Homo sapiens), P16234 [D842V]. To be noted: at 0.1 µM.
Platelet-derived growth factor receptor alpha (Homo sapiens), P16234 [D842V], sequence (P16234 whole entry D842V): as the sequence (P16234 whole entry) above, with D842V counted along it
Assay [15] has the same test system. To be noted: at 1 µM.
Assay [16] has as its system Platelet-derived growth factor receptor alpha (Homo sapiens), P16234 [T674I]. To be noted: at 0.1 µM.
For assay [17] the test system is unchanged. To be noted: at 1 µM.
The subject of assay [18] is Platelet-derived growth factor receptor alpha (Homo sapiens), P16234 [V561D]. To be noted: at 0.1 µM.
Assay [19] shares this test system. To be noted: at 1 µM.
For assay [20], the target named is Platelet-derived growth factor receptor beta (Homo sapiens) (UniProt P09619). To be noted: at 0.1 µM.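 Note: reported value is the mean percent inhibition of the kinase.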
Platelet-derived growth factor receptor beta (Homo sapiens), sequence (P09619 whole entry): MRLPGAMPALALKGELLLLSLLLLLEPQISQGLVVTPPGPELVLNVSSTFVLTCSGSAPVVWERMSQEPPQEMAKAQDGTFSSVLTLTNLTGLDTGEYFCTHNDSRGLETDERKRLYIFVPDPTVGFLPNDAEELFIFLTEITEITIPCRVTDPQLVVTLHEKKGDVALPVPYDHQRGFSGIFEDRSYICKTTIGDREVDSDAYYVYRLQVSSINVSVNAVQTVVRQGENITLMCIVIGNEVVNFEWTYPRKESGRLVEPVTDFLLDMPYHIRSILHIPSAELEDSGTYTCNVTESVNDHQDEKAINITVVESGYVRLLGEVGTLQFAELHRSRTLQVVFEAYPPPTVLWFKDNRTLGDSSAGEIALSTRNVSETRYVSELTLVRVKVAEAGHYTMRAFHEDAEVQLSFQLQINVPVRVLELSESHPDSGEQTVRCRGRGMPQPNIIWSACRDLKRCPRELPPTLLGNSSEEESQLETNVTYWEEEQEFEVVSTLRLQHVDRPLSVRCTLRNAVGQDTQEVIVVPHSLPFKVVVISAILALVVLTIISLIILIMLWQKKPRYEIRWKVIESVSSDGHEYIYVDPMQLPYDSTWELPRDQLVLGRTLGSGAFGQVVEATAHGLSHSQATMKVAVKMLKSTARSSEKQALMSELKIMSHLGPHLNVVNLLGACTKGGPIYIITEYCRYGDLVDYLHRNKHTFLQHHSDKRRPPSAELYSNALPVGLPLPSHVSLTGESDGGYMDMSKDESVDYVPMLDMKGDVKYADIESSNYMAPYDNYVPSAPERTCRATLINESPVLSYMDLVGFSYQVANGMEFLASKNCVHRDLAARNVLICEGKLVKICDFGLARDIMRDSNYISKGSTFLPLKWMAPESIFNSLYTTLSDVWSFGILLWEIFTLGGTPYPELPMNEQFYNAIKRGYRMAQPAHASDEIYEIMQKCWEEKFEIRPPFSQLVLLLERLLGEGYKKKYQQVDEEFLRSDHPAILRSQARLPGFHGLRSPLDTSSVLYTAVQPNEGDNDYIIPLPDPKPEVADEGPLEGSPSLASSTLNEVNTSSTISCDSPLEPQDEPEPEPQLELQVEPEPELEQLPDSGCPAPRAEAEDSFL

Take `NS(=O)(=O)c1ccc(N/N=C2\C(=O)Nc3ccc(-c4cnco4)cc32)cc1`: the inhibition in assay [1] is 3.37%; in assay [2] it was 3.33%; in [3], 11.1%; in assay [4], 1.68%; in assay [5] it was 8.81%; in [6], 1.31%. Moreover, the inhibition in assay [7] was 8.19%; in assay [8] it was 6.22%; in assay [9] it was 2.64%; in [10], 4.18%; in assay [11], 18.5%; in [12], 13.9%. For the same compound, the inhibition in assay [13] stood at 49.8%; in assay [14] it was 6.86%; in assay [15] it was 40.8%; in assay [16], 1.96%; in assay [17], 13.9%; in [18] it was 8.44%. The inhibition in [19] stood at 46.8%; in [20] it was 12.1%.
`CN1CCN(CCCNc2nc3ccc(Oc4ccc(NC(=O)Nc5cc(C(F)(F)F)ccc5F)cc4)cc3[nH]2)CC1`: the inhibition was -0.03% in assay [1]; 1.76% in assay [2]; 13.2% in assay [3]; 0.61% in assay [4]; 9.37% in [5]; 2.04% in assay [6]. For the same compound, the inhibition was 6.67% in [7]; 5.66% in assay [8]; 8.95% in assay [9]; 15% in assay [10]; 59.2% in assay [11]; 32.6% in assay [12]. For the same compound, the inhibition in [13] came out at 76.4%; in [14], 2.11%; in [15], 4.41%; in assay [16], 29.5%; in [17] it was 90.7%; in [18] it was 36%. Also, the inhibition in assay [19] was determined as 80.7%; in assay [20], 14.1%.
In the case of `Clc1ccc(CNc2nccc(-c3cnn4ncccc34)n2)cc1`, the inhibition was 0.38% in assay [1]; 3.2% in assay [2]; 5.62% in assay [3]; 1.68% in assay [4]; 3.11% in assay [5]; -0.52% in assay [6]. For the same compound, the inhibition in assay [7] was found to be 0.99%; in assay [8], 2.02%; in assay [9] it was 7.73%; in assay [10] it was 3.18%; in assay [11] it was 3.54%; in [12], 4.87%. Besides, the inhibition in assay [13] amounted to 15.4%; in assay [14] it was 0.87%; in [15], 4.84%; in assay [16] it was 0.55%; in [17], 2.46%; in assay [18] it was 1.98%. Besides, the inhibition in [19] was 7.98%; in assay [20], 3.92%.
Consider `NS(=O)(=O)c1ccc(N/N=C2\C(=O)Nc3ccc(C(=O)NCCCn4ccnc4)cc32)cc1`, for which the inhibition in assay [1] was determined as 7.11%; in assay [2], 6.54%; in assay [3], 16.1%; in assay [4], 4.32%; in [5], 12.4%; in assay [6], 1.34%. The inhibition in assay [7] was 6.35%; in assay [8], 2.76%; in [9] it was 12%; in [10], 4.66%; in [11], 21.6%; in assay [12] it was 10.6%. In addition, the inhibition was 54.2% in assay [13]; 13% in assay [14]; 57.8% in assay [15]; 5.56% in assay [16]; 12.4% in assay [17]; 11.6% in assay [18]. Moreover, the inhibition was found to be 47% in [19] and 23.1% in assay [20].
Turning to `O=C1Nc2ccccc2/C1=C/Nc1ccc(-n2cncn2)cc1`, the inhibition in assay [1] was determined as 7.47%; in [2], 6.77%; in [3] it was 21.6%; in [4], 4.42%; in [5], 17.3%; in [6], 1.28%. Moreover, the inhibition in [7] worked out at 5.61%; in assay [8], 5.14%; in [9] it was 13.6%; in [10] it was 3.92%; in assay [11], 30.9%; in assay [12] it was 10.5%. For the same compound, the inhibition in assay [13] was determined as 45.5%; in [14], 4.56%; in [15], 24.2%; in assay [16] it was 13.1%; in [17] it was 67.2%; in assay [18], 10.8%. The inhibition in [19] amounted to 44.8%; in assay [20] it was 7.25%.
Consider `O=C(Nc1n[nH]c2cc(-c3ccccc3)ccc12)C1CC1`, for which the inhibition in assay [1] is 9.93%; in assay [2] it was 5.94%; in assay [3], 9.06%; in [4], 2.77%; in [5] it was 5.33%; in assay [6], 1.8%. Moreover, the inhibition in assay [7] is 5.12%; in assay [8] it was 0.84%; in assay [9], 5.86%; in assay [10], -0.17%; in [11] it was 4.91%; in assay [12] it was 8.78%. In addition, the inhibition in assay [13] was 20.4%; in assay [14], 2.33%; in [15], 8.97%; in [16], 4.04%; in assay [17] it was 9.67%; in assay [18], 4.85%. For the same compound, the inhibition in [19] stood at 19.4%; in assay [20], 6.45%.
For `CCS(=O)(=O)c1ccc(OC)c(Nc2ncc(-c3ccccc3Cl)o2)c1`, the inhibition in assay [1] is 0.98%; in assay [2], 3.85%; in assay [3] it was 18.6%; in [4], 3.61%; in [5], 14.8%; in [6], -0.83%. For the same compound, the inhibition in [7] was found to be 9.17%; in [8] it was 0.15%; in assay [9], 3.68%; in assay [10], 4.75%; in [11] it was 8.58%; in assay [12], 5.6%. The inhibition in [13] came to 16.2%; in assay [14], 1.1%; in assay [15], 4.35%; in assay [16], 0.38%; in assay [17], 5.02%; in assay [18] it was 2.97%. Moreover, the inhibition in [19] amounted to 15.1%; in assay [20] it was 4.1%.

Broadly, the inhibition is the relative decrease from the control value, in per cent.
